Activity calls are given as the source filed them. Rule as the data show it: active = inhibition above about 42%; inactive = the rest.
These compounds were tested against Nuclear receptor subfamily 5 group A member 2 (Homo sapiens) (UniProt O00482) (assay: NR5A2 activity suppression in reporter cells – cell-based, luminescence, confirmation (AID 651613;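 also: HEK293T cells co-transfected with LRH-1 and StAR promoter luciferase reporter; 0% = vehicle wells and 100% = parental cells lacking receptor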)). Settings: cell-based LRH-1 luciferase reporter, inverse agonism; at 3.6 µM; stronger effect = higher value.
Nuclear receptor subfamily 5 group A member 2 (Homo sapiens), sequence (O00482 whole entry, looked up): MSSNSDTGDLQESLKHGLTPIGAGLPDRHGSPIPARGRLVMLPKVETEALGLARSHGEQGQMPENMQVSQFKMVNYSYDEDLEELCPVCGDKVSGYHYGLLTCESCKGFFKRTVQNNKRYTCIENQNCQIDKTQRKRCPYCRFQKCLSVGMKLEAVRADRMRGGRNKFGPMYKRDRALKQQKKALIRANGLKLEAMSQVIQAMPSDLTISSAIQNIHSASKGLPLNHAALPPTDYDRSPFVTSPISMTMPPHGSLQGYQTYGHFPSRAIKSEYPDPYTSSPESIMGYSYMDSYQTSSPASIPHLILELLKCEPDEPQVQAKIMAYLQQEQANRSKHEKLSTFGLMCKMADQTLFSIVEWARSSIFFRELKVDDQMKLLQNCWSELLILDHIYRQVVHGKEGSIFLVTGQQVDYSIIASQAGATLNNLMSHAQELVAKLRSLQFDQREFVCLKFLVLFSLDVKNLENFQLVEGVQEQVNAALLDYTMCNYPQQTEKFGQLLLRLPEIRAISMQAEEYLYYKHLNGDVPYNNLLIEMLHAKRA

| Compound | inhibition |
| --- | --- |
| CC(=O)NC12CC3CC(C1)CC(C(=O)Nc1nc4ccc(S(C)(=O)=O)cc4s1)(C3)C2 | 50.8% (active) |
| COc1ccccc1OCc1nnc(SCC(=O)Nc2ccc(N3CCOCC3)cc2)n1C | 17.9% (inactive) |
| CC(=O)Nc1ccc(NC(=O)COC(=O)c2c(C)nn(-c3ccccc3)c2C)cc1 | 51.6% (active) |
| CCOc1cc(S(=O)(=O)NCc2ccncc2)ccc1Cl | 56.6% (active) |
| CC(=O)N(/N=C/c1ccc([N+](=O)[O-])o1)c1nc2ccccc2c(=O)n1-c1ccccc1 | 69% (active) |
| O=C(c1ccccc1)N(NC(=O)C(O)(c1ccccc1)c1ccccc1)c1cccc(F)c1 | 61.5% (active) |
| CC1CCCN(c2cc(N(C)CCO)c([N+](=O)[O-])c3nonc23)C1 (stereo not given) | 56.2% (active) |
| COc1ccc2nc(N3CCC(O)CC3)c(C#N)cc2c1 | 43.6% (active) |
| NC(=S)N/N=C/c1ccc(-c2ccc([N+](=O)[O-])cc2)o1 | 52.5% (active) |
| CC(=O)c1cccc(NC(=O)c2ccc([N+](=O)[O-])o2)c1 | 61.7% (active) |
| O=C(Nc1ccc(C(=O)N2CCOCC2)cc1)c1cccc([N+](=O)[O-])c1 | 48.4% (active) |
| Cc1ccc(C)c(NC(=O)CSc2nnc(-c3ccccc3)n2N)c1 | 53% (active) |
| COc1ccc(CCNC(=O)CSc2nc3[nH]ncc3c(=O)n2-c2ccc(C)c(Cl)c2)cc1OC | 61.3% (active) |
| CC(=O)NC(Cc1c[nH]c2ccccc12)C(=O)OCC(=O)Nc1ccc2c(c1)OCO2 (stereo not given) | 56.8% (active) |
| Cc1ccc(NC(=O)COC(=O)c2cc(=O)c3ccccc3o2)c(Br)c1 | 50.4% (active) |
